The results in this text go back to PubChem BioAssay.

Structures are written as SMILES. Values without a mark were called inactive. Activity calls are given as the source filed them.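 How the source made its calls, unless noted: active means mean inhibition above 46.5%, the solvent-only control mean plus 3 SD; inactive means the rest.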

In experiment [1] the test system is transactivating tegument protein VP16 (Human herpesvirus 1). In words: compounds suppressing VP16-driven luciferase signal – cell-based, luminescence, single concentration, counter-screen for SRC2 inhibitor project (AID 652007; in the data active means inhibition above about 36%). The conditions noted are these: cell-based VP16 transactivation luciferase reporter, at 8.9 µM, active compounds read high.
Experiment [2] concerns the target Nuclear receptor coactivator 2 (Homo sapiens) (UniProt Q15596). In words: inhibition of GAL4-SRC2 driven luciferase expression – cell-based, luminescence, HEK293, triplicate, confirmation (AID 652008).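 Further: 0% = DMSO-treated cells and 100% = Gossypol at 36 µM.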 The conditions noted are these: HEK293 GAL4-SRC2 luciferase reporter, at 8.9 µM, active compounds read high.

Sequence of Nuclear receptor coactivator 2 (Homo sapiens) (Q15596 whole entry, looked up, the tested form may be a part): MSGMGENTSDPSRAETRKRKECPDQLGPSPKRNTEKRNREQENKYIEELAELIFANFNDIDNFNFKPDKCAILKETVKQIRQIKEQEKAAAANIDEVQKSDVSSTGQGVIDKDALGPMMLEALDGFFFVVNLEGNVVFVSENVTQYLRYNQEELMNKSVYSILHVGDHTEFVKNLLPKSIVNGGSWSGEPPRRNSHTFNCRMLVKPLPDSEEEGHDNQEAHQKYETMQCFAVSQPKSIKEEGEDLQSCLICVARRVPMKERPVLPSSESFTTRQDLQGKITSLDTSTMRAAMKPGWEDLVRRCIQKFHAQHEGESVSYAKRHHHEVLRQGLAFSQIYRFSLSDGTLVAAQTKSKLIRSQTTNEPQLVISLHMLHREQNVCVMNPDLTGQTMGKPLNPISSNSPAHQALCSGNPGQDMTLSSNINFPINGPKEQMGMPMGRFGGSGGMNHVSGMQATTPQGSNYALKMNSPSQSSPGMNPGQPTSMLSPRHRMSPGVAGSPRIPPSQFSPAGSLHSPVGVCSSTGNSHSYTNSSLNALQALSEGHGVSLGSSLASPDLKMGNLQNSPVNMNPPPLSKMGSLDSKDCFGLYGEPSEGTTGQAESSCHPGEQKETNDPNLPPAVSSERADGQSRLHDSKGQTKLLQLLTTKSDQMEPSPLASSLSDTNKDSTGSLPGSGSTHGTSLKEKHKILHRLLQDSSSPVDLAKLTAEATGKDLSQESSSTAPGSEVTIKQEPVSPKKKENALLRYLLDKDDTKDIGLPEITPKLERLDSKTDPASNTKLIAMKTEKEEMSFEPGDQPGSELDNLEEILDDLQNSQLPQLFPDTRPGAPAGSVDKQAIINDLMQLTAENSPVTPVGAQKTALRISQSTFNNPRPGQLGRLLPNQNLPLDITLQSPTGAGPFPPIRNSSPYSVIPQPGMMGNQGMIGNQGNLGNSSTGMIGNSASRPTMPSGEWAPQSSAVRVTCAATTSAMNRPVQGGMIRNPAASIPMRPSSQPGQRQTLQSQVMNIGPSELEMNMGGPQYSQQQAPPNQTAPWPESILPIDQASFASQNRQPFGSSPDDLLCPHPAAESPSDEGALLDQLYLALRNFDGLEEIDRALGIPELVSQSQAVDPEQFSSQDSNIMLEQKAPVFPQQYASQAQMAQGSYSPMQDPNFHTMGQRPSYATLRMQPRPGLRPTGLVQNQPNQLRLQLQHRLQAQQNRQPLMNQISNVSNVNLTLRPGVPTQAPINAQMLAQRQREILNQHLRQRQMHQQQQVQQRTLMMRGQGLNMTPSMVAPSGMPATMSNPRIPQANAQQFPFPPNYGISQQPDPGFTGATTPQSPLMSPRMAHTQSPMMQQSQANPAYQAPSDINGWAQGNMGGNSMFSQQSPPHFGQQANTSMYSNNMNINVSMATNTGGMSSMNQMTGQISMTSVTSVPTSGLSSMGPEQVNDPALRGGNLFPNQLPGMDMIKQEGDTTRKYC

On to `COc1ccccc1NC(=S)N1CCCCCC1`, for which the inhibition in experiment [1] was -7.33%; in experiment [2] it was -14.3%.
On the same counts, the results for `O=C(CCCN1C(=O)/C(=C/c2cccs2)SC1=S)Nc1ccccn1` are 12.4% and 10.9%.
On the same counts, the results for `C=C1C(=O)O[C@@H]2C[C@@H](C)[C@@H]3C=CC(=O)[C@@]3(C)[C@@H](OC(C)=O)[C@H]12` are 96% (active) and 91% (active).
On the same counts, the results for `CCOn1c(=O)c[n+]([O-])c2ccccc21` are 9.21% and -6.65%.
In the case of `NNC(=O)c1[nH]c2ccc(Br)cc2c1-c1ccccc1`, the inhibition in experiment [1] was -11.1%; in experiment [2], -1.32%.
The like results for `CCc1ccc(/C=C2\SC(=S)N(CCCC(=O)N3CCN(C)CC3)C2=O)cc1` were, in that order, -9.42% and 11.9%.
The like results for `Cc1onc(C(=O)N2CCC(Cc3ccccc3)CC2)c1[N+](=O)[O-]` were, in that order, -1.3% and 5.37%.
On the same counts, the results for `O=C(NC(=S)Nc1cccc2cc(O)ccc12)c1ccccc1Br` are 2.57% and -14.4%.
Regarding `CCc1ccc(C=C2SC(=S)N(CCCC(=O)Nc3ccc(C(=O)O)cc3)C2=O)cc1`, the inhibition is -9.93% in experiment [1] and -5.86% in experiment [2].
On the same counts, the results for `CC(C)C(=O)Nc1cccc2nsnc12` are -7.28% and 5.54%.
As to `O=C(CCCN1C(=O)/C(=C/c2ccccc2Cl)SC1=S)Nc1ccccn1`, the figures for the inhibition in experiment [1] and in experiment [2] were 25.5% and 43.8%, respectively.
The like results for `COc1ccc2nc(NC(=O)C3CCN(S(=O)(=O)c4cccc5nsnc45)CC3)sc2c1` were, in that order, 39.9% (active) and 52.5% (active).
The like results for `FC(F)(F)c1cnc(NNC(=S)Nc2ccccc2)c(Cl)c1` were, in that order, 10.3% and 14%.
The like results for `O=S1(=O)CCS(=O)(=O)C1c1ccccc1` were, in that order, 15.8% and -3.12%.
In the case of `CC(C)COc1ccc(C/C(N)=N/n2cnnc2)cc1`, the inhibition in experiment [1] was 22.1%; in experiment [2] it was 40.3%.
The like results for `CCOC(=O)[C@]12CCC=C1N(CCC1=CCCCC1)C(=O)[C@H](CC(=O)N1CCC(c3ccccc3)CC1)C2` were, in that order, 1.35% and -24.7%.
The like results for `CCOC(=O)C1=CCN(S(=O)(=O)c2ccccc2C)C1c1ccc(Cl)c(Cl)c1` (centres undefined) were, in that order, -18.3% and -14%.
The like results for `CC(C)(C)NC(=O)COC(=O)c1snc(C(=O)NC2CCCCC2)c1N` were, in that order, -7.99% and 8.82%.
As to `O=C(Nc1nc2ccccc2s1)c1ccc(N2CCCCC2)c([N+](=O)[O-])c1`, the inhibition is -57.5% in experiment [1] and 10% in experiment [2].
On the same counts, the results for `O=S(=O)(C/C(=C/CO)S(=O)(=O)c1ccccc1)c1ccccc1` are 79.3% (active) and 67% (active).
On the same counts, the results for `COc1ccccc1CNS(=O)(=O)c1ccc(-c2cc(C)no2)cc1` are -13% and -7.27%.
On the same counts, the results for `O=C(N/N=C/c1coc2ccc(Cl)cc2c1=O)c1ccncc1` are -13.1% and 31.4%.
For `CCOc1cccc(NC(=O)C2CC(=O)N(c3ccc(F)cc3)C2)c1` (centres undefined), the inhibition was 6.75% in experiment [1] and -14.1% in experiment [2].
For `COc1ccc(C(=O)NC2CC3CCCC(C2)N3CC(C)C)cc1` (centres undefined), the inhibition is 2.31% in experiment [1] and -12.2% in experiment [2].
The like results for `COc1ccc(S(=O)(=O)n2ccc(-c3ccc(OCCN(C)c4ccccn4)cc3)n2)cc1` were, in that order, 3.56% and 30.2%.
In the case of `CCOc1ccc(CN(C)C(=O)CCl)cc1`, the values for the inhibition in experiment [1] and in experiment [2] were 30.9% and 35.6%, respectively.
The like results for `Cc1onc(-c2ccccc2Cl)c1C(=O)N1CCC(Cc2ccccc2)CC1` were, in that order, 9.05% and 10.1%.
Regarding `O=C(O)CCCc1ccc2c(c1)CCc1ccccc1-2`, the inhibition in experiment [1] is 29.6%; in experiment [2], 77.1% (active).
On the same counts, the results for `CCc1ccc(C(=O)N2CCN(c3ccc(NC(=O)c4cccnc4)cc3)CC2)cc1` are -14.2% and -9.49%.
The like results for `O=C1C=CC(=O)C(CNc2ccc(C(=O)OCc3ccccc3)cc2)=C1` were, in that order, 38.2% (active) and 39.2%.
On the same counts, the results for `CCOc1ccc(-c2cc(CCCC(=O)N3CCN(c4ccc(OC)cc4)CC3)no2)cc1` are 4.64% and 18.6%.
As to `CC(=O)Nc1ccc(NC(=O)c2nc(S(=O)(=O)Cc3cccc(C)c3)ncc2Cl)cc1`, the values for the inhibition in experiment [1] and in experiment [2] were 21.6% and 50.8% (active), respectively.
On the same counts, the results for `COc1ccc(NC(=O)CSc2nnnn2C2CCCCC2)c(OC)c1` are 1.44% and 14.6%.
The like results for `O=C(CN1CCN(S(=O)(=O)c2ccc(F)c(F)c2)CC1)Nc1ccccc1C(=O)NC1CC1` were, in that order, -15.4% and -35.8%.
The like results for `C[C@@H]1CNCCN1c1ccc(N2CCN(Cc3ccccc3)[C@@H](C)C2)c(C#N)c1` were, in that order, 15.5% and 17.3%.
Consider `CCOC(=O)C1=C(COC(=O)CCOc2cc(C)ccc2C)NC(=O)NC1C` (centres undefined), for which the inhibition was -6.92% in experiment [1] and -29.2% in experiment [2].
The like results for `Cc1c(C=O)n(C)n(-c2ccccc2)c1=O` were, in that order, -14.4% and 2.35%.
On the same counts, the results for `COc1ccc(NC(=O)C2(C)Cc3c(-c4cccc(C(F)(F)F)c4)ccnc3O2)cn1` (centres undefined) are -0.87% and -0.12%.
On the same counts, the results for `COc1ccc(-n2nc3cc(C)c(N)c(Br)c3n2)cc1` are -67.1% and -140%.
As to `COc1cc(N(C(C)=O)c2ccc(O)cc2)c2ncccc2c1`, the figures for the inhibition in experiment [1] and in experiment [2] were 1.2% and 2.41%, respectively.
On the same counts, the results for `O=C(/C=C/c1cccnc1)/C=C/c1cccnc1` are 77.1% (active) and 5.81%.
The like results for `Cc1ccc(S(=O)(=O)CCSC(=N)N)cc1` were, in that order, 2.05% and 6.17%.
For `Cn1nnnc1Sc1ncnc2scc(-c3cccc(C(F)(F)F)c3)c12`, the inhibition in experiment [1] was 36.9% (active); in experiment [2] it was 52.3% (active).
On the same counts, the results for `Cc1cc(N2CCOCC2)c2c(N)cc(C)c(C)c2n1` are -7.44% and -11.2%.
As to `COc1ccc(C(=O)/C=C/Nc2ccccn2)cc1`, the inhibition in experiment [1] is 3.41%; in experiment [2], 30.8%.
As to `COc1ccc(CCNC(=S)N2CCC(C(=O)c3ccc(F)cc3)CC2)cc1OC`, the inhibition was 11.5% in experiment [1] and 20.5% in experiment [2].
The like results for `Cc1nc([N+](=O)[O-])c(Br)n1Cc1ccccc1` were, in that order, 3.69% and 11.9%.
As to `COC(=O)c1ccc(/C=C2/SC(=S)N(CCCC(=O)Nc3ccc(O)cc3)C2=O)cc1`, the results for the inhibition in experiment [1] and in experiment [2] were 15.8% and 7.74%, respectively.
On the same counts, the results for `CN1CCC(=NNc2ncnc3sc4c(c23)CCCC4)CC1` are -9.72% and -19.6%.
The like results for `O=[N+]([O-])c1cccc2cnccc12` were, in that order, -10.2% and 3.57%.
Regarding `Cc1ccc(C(=O)OCC(=O)NC2CCCC(C)C2C)cc1S(=O)(=O)N1CCCCC1` (centres undefined), the figures for the inhibition in experiment [1] and in experiment [2] were -10.8% and 9.97%, respectively.
The like results for `Cc1cc(N)ccc1-n1nc2ccccc2n1` were, in that order, -7.48% and 3.06%.
Take `COC(=O)c1cc(C(=O)OC)cc(S(=O)(=O)Nc2ccc(Cl)c(N)c2)c1`: the inhibition in experiment [1] is -6.46%; in experiment [2], -14.7%.
The like results for `C=C1C(=O)[C@]23C[C@H]1CCC2[C@]1(C)CCC[C@@](C)(C(=O)O)C1C[C@@H]3O` (some centres undefined) were, in that order, 4.96% and 6.02%.
On the same counts, the results for `O=C(CCCN1C(=O)/C(=C/c2ccccc2Cl)SC1=S)NNC(=O)c1cccnc1` are 34.3% and 29.9%.
The like results for `CCC/C(C#Cc1cc(OC)cc(OC)c1)=C1/c2ccccc2C(=O)N1c1ccccc1` were, in that order, 3.37% and -4.64%.
Take `CCOc1ccc(N2CC(C(=O)Nc3ccc4c(c3)OCCO4)CC2=O)cc1` (centres undefined): the results for the inhibition in experiment [1] and in experiment [2] were -5.36% and -6.17%, respectively.
The like results for `CCCCCC(=O)N1CC2(CC(c3cccc(NC(=O)COc4ccc(Cl)cc4)c3)=NO2)C[C@@H]1C(N)=O` (some centres undefined) were, in that order, -7.91% and -5.91%.
On the same counts, the results for `CCSc1ccccc1C(=O)N1CCN(c2ccc([N+](=O)[O-])cc2)CC1` are 0.48% and 15.7%.
The like results for `C/C(CC(=O)NC1C2CC3CC(C2)CC1C3)=N\NC(=O)Cc1cccs1` (centres undefined) were, in that order, -16.1% and -8.93%.
In the case of `O=[N+]([O-])c1ccc(S(=O)(=O)c2ccccc2)nc1`, the inhibition was 51.9% (active) in experiment [1] and 36% in experiment [2].
On the same counts, the results for `CC(OC(=O)CN1C(=O)NC2(CCCC2)C1=O)c1ccc(F)cc1` (centres undefined) are -16.9% and -26.5%.
Take `COc1ccc(/C=C2\SC(=S)N(CCC(=O)N3CCCCC3CCO)C2=O)cc1` (centres undefined): the inhibition was 1.26% in experiment [1] and 26.7% in experiment [2].
On to `COc1ccccc1-c1cn[nH]c1-c1ccc(O)cc1O`, for which the inhibition in experiment [1] is 1.82%; in experiment [2], 11.9%.
The like results for `COc1ccc(N(C(=O)CCl)C(C(=O)NCCc2ccccc2)c2cccs2)cc1` (centres undefined) were, in that order, 32.7% and 58.1% (active).
On the same counts, the results for `CC1=C(C(=O)N2CCOCC2)CC(CC(=O)NCCCCc2ccccc2)C(=O)N1Cc1ccc(C(C)(C)C)cc1` (centres undefined) are 12.6% and 2.06%.
Take `CC(=O)Nc1ccc(Nc2cc(C)nc3c(-c4ccccc4)cnn23)cc1`: the figures for the inhibition in experiment [1] and in experiment [2] were -21.3% and 35.7%, respectively.
The like results for `Cc1ccc(NC(=O)C2CCN(S(=O)(=O)c3c(C)noc3/C=C/c3ccco3)CC2)nc1` were, in that order, 11.6% and 22.4%.
On the same counts, the results for `COc1ccccc1N1CCN(C(CNC(=O)c2ccco2)c2cccnc2)CC1` (centres undefined) are -7.16% and -4.45%.
On the same counts, the results for `Cc1ccoc1C(=O)Nc1ccc(CC(=O)O)cc1` are 41.7% (active) and 83.4% (active).
`COc1ccc(C(=O)NCCNc2nc3cc(C)cc(C)c3cc2C#N)c(OC)c1`: the inhibition in experiment [1] is 3.31%; in experiment [2], 86.2% (active).
Turning to `CCOC(=O)C(=Cc1ccc(-n2cncn2)cc1)C(=O)OCC`, the inhibition in experiment [1] was 15.5%; in experiment [2], 24.5%.
